This is one part of a sample in which hits are shown more often than they occur.
Tg IFNy HTS: T. gondii growth inhibition with IFN-gamma, primary screen, cell-based; Toxoplasma gondii growth in IFN-gamma-treated host cells; active compounds read low; activity change, negative = inhibition, % (concentration not given with the values); 69,000 tested, 3.8% active; in the data active = activity change below about -70%, passing the limit was not always enough;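 note: host cells are HeLa cells infected with Toxoplasma gondii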
Starred values were filed as active, the others as inactive; i = inactive; ! = repeats disagree.

SMILES	Tg IFNy HTS
COc1ccc(-c2nnc3sc(C4COc5ccccc5O4)nn23)cc1OC (stereo not drawn)	-41
COc1ccccc1C(=O)N1CCN(Cc2cccc3nccnc23)CC1	9
Cc1occc1C(=O)N1C[C@H]2CN(c3cnn(C)c3)C(=O)[C@H]2C1	-4
Cc1nn(C)c(C)c1-c1ccnc(NCCN2CCN(C(C)C)CC2)n1	-2
O=C(c1ccc2c(c1)OCCO2)N1CCC[C@@H](Cn2nnc(-c3cccs3)n2)C1	112
CC(C)OCc1nnc(SCC(=O)O)n1C	-5
CCCc1cncnc1N1CCN(Cc2cccn2-c2ncccn2)CC1	-12
CC1CCN(c2ncnc3c2cnn3CC(=O)NCCCc2ccccc2)CC1	110
COc1ccc(-c2nnc(-c3nc(NCc4cccc(Cl)c4)c4ccccc4n3)o2)cc1	363
CCOc1ccc(-c2nc(CN(c3ccccc3OC)S(=O)(=O)c3cccs3)c(C)o2)cc1	26
CCCCc1cc(C(=O)Nc2ccc3c(c2)CCN3C(C)=O)n[nH]1	10
CN(C)CCNC(=O)c1cc(-c2cnc(-c3ccnn3C)nc2)cn1C	71
CCc1nc(C)sc1CN1CCCC1c1nc2ccc(F)cc2[nH]1 (stereo not drawn)	-1
COc1ccc(S(=O)(=O)Nc2ccc3c(c2)C(=O)N([C@H](C)CO)C[C@H](C)[C@@H](CN(C)Cc2ccc(C(F)(F)F)cc2)OCCCC[C@H](C)O3)cc1	6
CCN(Cc1nc(COC)no1)C(=O)c1ccc2nc(C)[nH]c2c1	12
CC1=Nc2ccc(-c3ccccc3)cc2C1(C)C	-99*
CN(C)C(=O)N1CC[C@H]2OCC[C@@]2(COCc2cccnc2)C1	-40
CCN1CCc2ccc(=O)n(Cc3cccc(C)n3)c2CC1	-3
C=CCOCC1CCC2C1OCCN2C(=O)C1CCCO1 (stereo not drawn)	-19
Cc1ccc(NC(=O)Cn2c(=O)ccc3cc(S(=O)(=O)N4CCC(C)CC4)ccc32)cc1Cl	-93*
Cc1ccc(-c2nnc(-c3nc(NCCc4ccco4)c4ccccc4n3)o2)cc1	362
CCN1c2cc(C)ccc2-n2cccc2C12CCN(C(=O)Nc1cccc(Cl)c1C)CC2	-28
O=C(CN1C(=O)CCc2cc(S(=O)(=O)N3CCCCC3)ccc21)Nc1cccc(Cl)c1	-88*
O=C(NCCc1csc(-c2ccc(F)cc2)n1)C(=O)Nc1ccc2c(c1)OCO2	-40
CCc1ccc(OCc2ccccc2C(=O)Nc2ccc3nc(C)cc(N)c3c2)cc1	-74*
SMILES	Tg IFNy HTS
Clc1ccccc1C(c1ccccc1)(c1ccccc1)n1ccnc1	-83*!
O=C(NCCc1csc(-c2ccccc2)n1)[C@H]1CCCN1C(=O)c1cccc(Cl)c1	3
COC(=O)c1cccc(-n2nnnc2SCC(=O)Nc2ccc(F)cc2)c1	-1
CCCCC(=O)Nc1cc2nc(CCCC)n(Cc3ccccc3Cl)c2nc1C	-57
COc1ccc(CNC(=O)c2c(O)c3cccnc3[nH]c2=O)cc1OC	117
Cc1ccc(Nc2nc(C(=O)Nc3c(C)cc(C)cc3C)nc3ccccc23)cc1	-60
O=C1CSC(c2ccccc2)N1Nc1nc(N2CCOCC2)nc(N2CCOCC2)n1 (stereo not drawn)	-14
CCN(Cc1nccn1C)C(=O)c1ccc(-c2ccc3c(c2)OCCO3)nc1	7
CNCC[C@@H](Oc1ccccc1C)c1ccccc1	16
CCN1CCO[C@H]2CCN(C(=O)c3cn(C)cn3)C[C@H]21	5
CCN(C(=O)CN1C(=O)C2CCCCC2C1=O)c1nnc(-c2ccc(Cl)cc2)s1 (stereo not drawn)	12
O=C(O)Cn1cc(NC(=O)C2CCCC2)cn1	16
CCn1nnnc1SCC(=O)N1c2ccccc2Sc2ccccc21	-11
Cc1cccc(NC(=O)N2CCC(c3nc(C(=O)N4CCCC4)c(C)o3)CC2)c1	-19
C[C@@H]1CN([C@H](C)CO)C(=O)c2ccccc2-c2ccccc2CO[C@H]1CN(C)C(=O)Nc1ccc(-c2ccccc2)cc1	-76*
CC1CCN(S(=O)(=O)c2ccc3c(c2)CCC(=O)N3CC(=O)Nc2ccccc2)CC1	-2
CC(=O)NC1C(=O)N(CCc2ccccc2)c2c(C)ccc(C)c21 (stereo not drawn)	-5
CCc1ccccc1NC(=O)Cn1ncc2c(N3CCN(c4ccccn4)CC3)ncnc21	-56
O=C(c1cc(-c2ccccc2)no1)N1CCCC(c2cc(C(F)(F)F)n3ncnc3n2)C1 (stereo not drawn)	-52
CCc1ncc(-c2nccn2Cc2cnn(-c3ccc(F)cc3)c2)cn1	-6
COc1ccc(OC)c(CNC(=O)c2ccc(-c3nc(CN4CCc5ccccc54)c(C)o3)cc2)c1	66
CCn1c(C2CCN(C(=O)COc3ccc(Cl)cc3)CC2)nn(C)c1=O	3
COc1cc(C(=O)N2CCC3(CC2)NC(=O)c2ccc(Cl)cc2N3)cc(OC)c1OC	132
COc1ccc(CNC(=O)C2CCCN(Cc3nc(-c4cccc(C)c4)oc3C)C2)cc1 (stereo not drawn)	-83*
CCn1c(CNC(=O)Cn2c(C(F)(F)F)nc3ccccc32)nc2ccccc21	57
SMILES	Tg IFNy HTS
Cc1cc(C)cc(Nc2nc(-c3nnc(-c4ccccc4)o3)nc3ccccc23)c1	42
CN(C)S(=O)(=O)N1C[C@H]2CCC[C@]2(COCC2CCOCC2)C1	-46
Clc1ccc(-c2nc(N3CCc4ccccc43)c3ccccc3n2)cc1	-11
COCCC(=O)N1Cc2ccnn2CC(c2nc(C)no2)C1 (stereo not drawn)	22
COc1cc2ncnc(Nc3ccc(Cl)cc3F)c2cc1OC	-82*
COc1ccc(C(=O)N2CCc3c([nH]c4ccccc34)C2c2ccc(F)cc2)cc1 (stereo not drawn)	-130*
COc1ccccc1C(=O)C1CCCN(Cc2coc3ccccc3c2=O)C1 (stereo not drawn)	-46
O=C(OCC1COc2ccccc2O1)c1cc(S(=O)(=O)N2CCCC2)cs1 (stereo not drawn)	-62
CN1CCN(C2=Cc3ccccc3Oc3ccc(Cl)cc32)CC1	15
Cc1ccccc1-c1ccc2c(c1)O[C@H](CN(C)C(=O)Nc1ccc(C(F)(F)F)cc1)[C@H](C)CN([C@H](C)CO)S2(=O)=O	-23
COc1ccc(CN(C)C(=O)Nc2n[nH]c(Cc3ccccc3)n2)cc1	-20
Cc1ccc(-c2nnc(-c3nc(NCc4ccccc4)c4ccccc4n3)o2)cc1	13
Nc1c2ccccc2nc2ccccc12	-73*!
Cc1cc(NC(=S)NC(=O)c2cccs2)ccc1-c1cc2ccccc2oc1=O	-80*
c1ccc(-n2ncnc2-c2csc(-c3ccncc3)n2)cc1	-93*
COc1ccc(C2CCCN2C(=O)CCC(=O)N2CC(=O)Nc3ccccc32)cc1 (stereo not drawn)	2
CCO[C@H]1COC[C@@H]1NC(=O)Cc1nc2ccc(Cl)cc2[nH]1	-2
COc1ccc(F)c(CN2CCC(NS(C)(=O)=O)CC2)c1Cl	4
O=C(COc1nc2ccccc2s1)N1c2ccccc2Sc2ccccc21	0
CCn1cc2c(n1)CN(Cc1ccc(C)o1)CC2COCC1CC1 (stereo not drawn)	-7
C[C@@H]1CN([C@@H](C)CO)C(=O)c2cccc(NS(=O)(=O)c3ccc(F)cc3)c2O[C@H]1CN(C)Cc1ccc(Cl)c(Cl)c1	-64
O=C(NCc1cc(F)cc(F)c1)c1c(O)c2cccnc2n(-c2cccc(F)c2)c1=O	106
CC(C)(C)C(=O)OCOP(=O)(COCCn1cnc2c(N)ncnc21)OCOC(=O)C(C)(C)C	-80*
